# A selection: hits, their analogues and other compounds. The true share with any hit is near 4.3%.
# NadD inh = NadD (S. aureus) enzyme inhibition | purified NadD enzyme, colorimetric absorbance read-out | inhibition, % at 20 µM | 360,000 tested, 0.78% active | AID 602399; in the data active means inhibition above about 26%
# FAS-TE inh = FAS thioesterase (human) inhibition. recombinant FAS-TE, OMFH fluorogenic substrate, fluorescence endpoint. inhibition, % at 15 µM. 360,000 tested, 0.67% active;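 active means compounds whose normalised, plate-corrected inhibition of enzyme fluorescence in the single-dose primary screen is 50% or more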;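 further: 0% = DMSO with enzyme and 100% = substrate without enzyme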
# rCAG RNA binder = binds r(CAG) RNA repeats; inhibition, % at 3 µM; r(CAG) RNA repeat, TO-PRO-1 dye displacement fluorescence; 370,000 tested, 1.3% active;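 active means inhibition above the plate cutoff, the mean of all test compounds on that plate plus 3 SD, cut at about 35% in these data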;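 further: 0% = DMSO alone and 100% = 100 µM mitoxantrone as full dye displacement; higher means more dye released from RNA so lower well fluorescence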
# NR3A LBD binder = modulates the human NR3A ligand-binding domain; AID 1259313; 340,000 tested, 2.5% active; Tm shift relative to glycine control, % at 25 µM; NR3A LBD differential scanning fluorimetry, Tm shift; 0% = protein alone, 100% = glycine-bound protein;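 active means melting temperature shift of at least 10% of the positive control shift, at one fixed dose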
# Active calls of the source: *; . = no result given.
SMILES,NadD inh,FAS-TE inh,rCAG RNA binder,NR3A LBD binder
Nc1ccccc1N=Nc1ccccc1N,-1,0,-7,23*
CN1C[C@@H]2[C@@H]3C(=O)N(C)C(=O)[C@@H]3[C@](C)(C1=O)N2C(=O)c1ccc(F)cc1,-4,-8,-1,10*
S=C(NCc1ccccc1)NCc1ccc(CNC(=S)NCc2ccccc2)cc1,2,7,8,20*
COc1ccc(N2CCOCC2)c(NC(=O)c2ccc(Br)o2)c1,-4,15,-10,13*
COC(=O)C1CN(Cc2cn(CCC3OCCO3)nn2)CCS(=O)(=O)N1Cc1ccccc1 (centres undefined),.,.,1,.
CCCOc1ccc(NC(=O)CC2C(=O)N(Cc3ccccc3)C(=S)N2Cc2cccs2)cc1 (centres undefined),0,27,12,16*
CCOc1ccccc1C(=O)Nc1ccsc1C(=O)OC,-6,22,9,14*
O=C(NCCc1ccccc1)Nc1ccc(Cl)cc1,3,-3,0,16*
COc1cccc(C(=O)n2ccc3ccc(-c4ccc5ccn(Cc6ccccc6)c5c4)cc32)c1,.,.,16,.
COc1ccc(NC(=O)c2ccc(CN3CCN(c4ccccc4)CC3)cc2)cc1,-3,4,2,-22
O=C(O)c1ccc(N2C(=O)/C(=C/C=C/c3ccccc3)SC2=S)cc1,1,1,13,4
O=C(Nc1cccc(Cl)c1)OCCOc1ccccc1,-7,31,-3,15*
O=C1[C@H]2[C@@H](c3ccc(F)cc3)N3C(=O)N(c4cccc(F)c4)C(=O)[C@@]3(Cc3ccccc3)[C@H]2C(=O)N1C1CCCCC1,5,46,2,-3
COc1cccc(CNC(=O)[C@H]2CCCN2C(=O)[C@H]2CCCN2C(=O)c2ccc(F)cc2F)c1,.,.,1,.
CCc1nnc(SCC(=O)Nc2ccc(NC(C)=O)cc2)n1-n1cccc1,-1,-8,-3,18*
O=C(NCc1ccccc1F)c1ccc(S(=O)(=O)Nc2cccc(C(F)(F)F)c2)cc1,-10,11,32,27*
COc1ccc(C(=O)Nc2ccc(S(=O)(=O)N3CCOCC3)cc2)cc1,-10,-2,0,27*
O=C(C1CCN(c2cncnc2)CC1)N1CCOCC1,.,.,0,.
Cc1cccc(-n2nc3c(c2NC(=O)c2ccco2)CS(=O)C3)c1C (centres undefined),-3,-8,-3,-1
N#CC1=C(N)NC(SCC(=O)c2ccc(Br)cc2)=C(C#N)C12CCCCC2,5,11,10,17*
Oc1cccc2c(-c3nn[nH]n3)ccnc12,-2,-12,0,0
COc1ccc(/C=N/NS(=O)(=O)c2ccccc2)cc1OC,-7,0,0,0
COc1cccc(C2CC3(CC(C)(C)NC(=S)N3)Oc3cc(O)ccc32)c1 (centres undefined),7,-11,0,-4
CCOC(=O)C1(Cc2ccccc2)CCN(Cc2cccc(C#N)c2)CC1,.,.,-3,.
Cc1ccc(S(=O)(=O)NN2C(=O)/C(=C\c3ccc(Cl)cc3)SC2=S)cc1,11,28,11,-1
SMILES,NadD inh,FAS-TE inh,rCAG RNA binder,NR3A LBD binder
O=C(CSc1ccccc1)Nc1ccc(-c2nc3ccccc3[nH]2)cc1,-1,-5,1,33*
O=C(CC(=O)Nc1cccc(Cl)c1)N/N=C\c1ccccc1,2,4,3,-11
COc1ccccc1C(=O)Nc1ccc(Br)c2cccnc12,-9,20,2,21*
CCCS(=O)(=O)NC(=O)C1(C)CCN1C(=O)Cc1ccc(-c2ccccc2)cc1 (centres undefined),3,-10,21,.
O=C(CSCc1ccc(Cl)cc1)N/N=C/c1ccc(OCC(=O)Nc2ccccc2)cc1,5,23,6,10*
Cc1cccc(NCC(=O)N/N=C\c2c[nH]c3ccccc23)c1,10,10,14,16*
CCOC(=O)c1sc(-c2ccccc2)cc1NC(=O)Nc1ccccc1,-4,38,30,16*
Cc1ccc(N2C(=O)C3C4C=CC(CNC(=S)Nc5cccc(Cl)c5)(O4)C3C2=O)cc1 (centres undefined),6,21,11,20*
Oc1ccccc1/C=N/Nc1cccc2cccnc12,-1,25,5,10*
CCOC(=O)c1sc(NC(=O)CSc2n[nH]c(-c3ccc(Cl)cc3Cl)n2)c(C#N)c1C,4,-43,7,33*
C/C=C/C(=O)N1CCc2cc(S(=O)(=O)N(C)Cc3ccco3)ccc21,.,.,6,.
Cc1ccc(C)c(C(=O)CCC(=O)N2CCN(c3cccc(C(F)(F)F)c3)CC2)c1,4,26,1,4
COC(=O)[C@]12C[C@H](CC(=O)NCC34CC5CC(CC(C5)C3)C4)C(=O)N(Cc3ccccc3)C1=C[C@H](C(C)(C)C)O[C@@H]2C,.,.,8,.
COc1ccc(CN2CCC(CNC(=O)NCc3ccccc3)CC2)cc1,.,.,3,.
COC(=O)C1(F)C(=O)NC(=O)NC1OC (centres undefined),.,.,2,.

# Source: PubChem BioAssay (several laboratories)
